An excerpt weighted towards active compounds, which were near 2.9% of everything screened.
CF NFkB inh – blocks PAF-induced NF-kB reporter in cystic fibrosis cells; KKLEB NF-kB-GFP reporter, GFP fluorescence overnight; inhibition, % at 5 µM; 360,000 compounds, 0.86% hits; AID 588850;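 active means at least 50% inhibition at 5 µM, scaled per plate between neutral and stimulator controls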;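 further: PAF is a Pseudomonas aeruginosa culture filtrate used as stimulus; plate controls were PAF-stimulated DMSO wells for no effect and unstimulated DMSO wells for full effect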
Shn3 3UTR inh – Schnurri-3 reporter inhibition in Clone20 osteoblasts. Clone20 osteoblast Shn3 3'UTR firefly luciferase, 24 h. inhibition, % at 12.5 µM. 360,000 compounds, 0.52% hits. AID 588674;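 active means mean inhibition of at least 75% with every replicate also reaching 75%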;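 further: 0% = median of neutral control wells and 100% = pilot-screen positive control compound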
Peg3 prom inh – reduces Peg3 promoter-driven luciferase expression in HeLa. HeLa PEG-Prom luciferase reporter, luminescence, overnight. AID 588405. inhibition, % at 20 µM. 360,000 compounds, 1.7% hits;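 active means inhibition of at least 50% at 20 µM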
LMP1 NFkB inh – reduces LMP1-driven NF-kappaB luciferase signal; inhibition, % at 12.5 µM; 350,000 compounds, 0.69% hits; LMP1-induced NF-kappaB luciferase reporter cells, luminescence; in the data active means inhibition above about 41%;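 further: 0% = neutral control wells and 100% = reference inhibitor control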
KKLEB tox – reduces viability of KKLEB cystic fibrosis airway cells | KKLEB CF airway cells viability, ATPlite luminescence, overnight; hits give low values; cells stimulated with P. aeruginosa culture filtrate | activity change (cytotoxicity), % at 5 µM | 360,000 compounds, 0.36% hits | AID 602141;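 active means corrected activity change at or below -50% at 5 µM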
MITF TRPM1 inh – inhibitors of MITF-driven TRPM1 promoter in melanoma cells | SK-MEL-5 TRPM1 promoter luciferase, 24 h | inhibition, % at 12.5 µM | 330,000 compounds, 0.83% hits;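 active means mean inhibition across replicates of 60% or more, whatever share of single replicates reaches that level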
Starred values were filed as active, the others as inactive; ! = not confirmed by another sample.

`O=[N+]([O-])c1ccc(Sc2nc3ccccc3o2)c([N+](=O)[O-])c1` gave CF NFkB inh 68*, Shn3 3UTR inh 98*, Peg3 prom inh 97*, LMP1 NFkB inh 15, KKLEB tox -42 and MITF TRPM1 inh 87*.
For COc1cccc(CN(C)C(=O)C2CCCN(C(=O)c3ccc(Cl)cc3)C2)c1 (stereo not drawn) the results were CF NFkB inh 1, Shn3 3UTR inh -27, Peg3 prom inh 12, LMP1 NFkB inh -2 and KKLEB tox -10.
Screening CCN1CCN(Cc2ccc(NC(=O)c3cc(NC(=O)N4CCNC4=O)cc(OC)c3)cc2C(F)(F)F)CC1 returned CF NFkB inh 34, Shn3 3UTR inh 13, Peg3 prom inh 97*!, LMP1 NFkB inh 11, KKLEB tox -18 and MITF TRPM1 inh -4.
O=C(Nc1cccc2cccnc12)c1csc(COCCO)n1 was read as CF NFkB inh -13, Shn3 3UTR inh -25, Peg3 prom inh -12 and KKLEB tox -4.
Screening C[C@H]1CN([C@@H](C)CO)S(=O)(=O)c2ccc(Br)cc2O[C@H]1CN(C)C(=O)Cc1ccncc1 returned CF NFkB inh -11, Shn3 3UTR inh -2, Peg3 prom inh -33 and KKLEB tox 10.
For CC(C)(C)c1nc2c(s1)CCc1onc(-c3ccc(Br)cc3)c1-2 the results were CF NFkB inh 6, Shn3 3UTR inh 5, Peg3 prom inh -2, LMP1 NFkB inh 43*, KKLEB tox 17 and MITF TRPM1 inh 3.
Screening COc1ccc(N(C(=O)CCl)C(C(=O)NCCc2ccccc2)c2cccs2)cc1 (stereo not drawn) returned CF NFkB inh 90*, Shn3 3UTR inh 96*, Peg3 prom inh 105*, LMP1 NFkB inh -3, KKLEB tox -92* and MITF TRPM1 inh 88*.
COc1cccc(C(=O)NNC(=O)Cc2ccc(Cl)cc2)c1 was read as CF NFkB inh -4, Shn3 3UTR inh -13, Peg3 prom inh 11, LMP1 NFkB inh 2, KKLEB tox -8 and MITF TRPM1 inh -2.
Screening O=C1C=CC(=C(c2ccc(O)cc2)c2ccc(O)cc2)C=C1 returned CF NFkB inh 32, Shn3 3UTR inh -23, Peg3 prom inh 85*, LMP1 NFkB inh -45, KKLEB tox 5 and MITF TRPM1 inh 83*.
O=[N+]([O-])c1ccc(-c2nc(Nc3ccc(O)cc3)c3ccccc3n2)cc1 was read as CF NFkB inh -44, Shn3 3UTR inh 33, Peg3 prom inh 64*, LMP1 NFkB inh -24, KKLEB tox 1 and MITF TRPM1 inh 41.
Screening CC(C)(C)N(Cc1ccccc1)C(=O)COC(=O)c1ccc([N+](=O)[O-])o1 returned CF NFkB inh 2, Shn3 3UTR inh 15, Peg3 prom inh 8, LMP1 NFkB inh 1, KKLEB tox 10 and MITF TRPM1 inh 57.
Screening COc1cc(-c2cc(NC=O)c3ncc(-c4ccccc4)n3c2)cc(OC)c1OC returned CF NFkB inh 3, Shn3 3UTR inh -4, Peg3 prom inh 51* and KKLEB tox -14.
Screening COC(=O)[C@]1(C)N[C@H](CN(C)C(=O)C2CCCCC2)[C@@H]2C(=O)N(C)C(=O)[C@@H]21 returned CF NFkB inh -4, Shn3 3UTR inh -20, Peg3 prom inh -16, LMP1 NFkB inh -7, KKLEB tox 2 and MITF TRPM1 inh 6.
For Cc1ccc(-n2c(-c3ccc(Br)cc3)c[n+]3c2CCc2ccc4cccnc4c2-3)cc1 the results were CF NFkB inh 20, Shn3 3UTR inh 91*, Peg3 prom inh 64*, LMP1 NFkB inh 36, KKLEB tox -52* and MITF TRPM1 inh 98*.
COc1ccc(NC(=O)Cn2nnc(C(=O)NCc3ccccc3)c2N)c(OC)c1 was read as CF NFkB inh -4, Shn3 3UTR inh 4, Peg3 prom inh 19, LMP1 NFkB inh 64*, KKLEB tox 7 and MITF TRPM1 inh -3.
Screening CCc1ccc(NC(=O)COc2ccc(/C=C(/C#N)c3nc4ccccc4[nH]3)cc2OC)cc1 returned CF NFkB inh 2, Shn3 3UTR inh -14, Peg3 prom inh 57*, LMP1 NFkB inh -1, KKLEB tox -4 and MITF TRPM1 inh -1.
Screening O=C(c1[nH]c(C(F)(F)F)nc1-c1ccccc1)N1CCN(C(=O)C2CCCO2)CC1 (stereo not drawn) returned CF NFkB inh -35, Shn3 3UTR inh -13, Peg3 prom inh 15 and KKLEB tox 4.
Screening O=S(=O)(c1ccccc1)c1nnn2c1nc(NC1CCN(Cc3ccccc3)CC1)c1cc(Cl)ccc12 returned CF NFkB inh -12, Shn3 3UTR inh 11, Peg3 prom inh 55*, LMP1 NFkB inh 12, KKLEB tox -7 and MITF TRPM1 inh 25.
For NC(=O)NC(=O)COC(=O)/C=C/c1cccc(Br)c1 the results were CF NFkB inh -11, Shn3 3UTR inh -1, Peg3 prom inh 6, LMP1 NFkB inh 1, KKLEB tox 11 and MITF TRPM1 inh 1.
`CC(C)(C)c1ccc(-n2ncc3c2CCCC3NC(=O)c2ccco2)cc1` (stereo not drawn) gave CF NFkB inh 19, Shn3 3UTR inh 31, Peg3 prom inh 7, LMP1 NFkB inh -8 and KKLEB tox -24.
`Cc1csc(N(C(=O)c2ccccc2F)c2ccccc2)n1` gave CF NFkB inh -12, Shn3 3UTR inh 18, Peg3 prom inh 17, LMP1 NFkB inh -3, KKLEB tox -8 and MITF TRPM1 inh -1.
`C#CCOCCOCCOCCNc1nc(N2CCN(C(=O)Cn3cc(CCCN=C(N)N)nn3)CC2)nc(N2CCN(C(=O)[C@H]([C@@H](C)CC)n3cc(CCCCN)nn3)CC2)n1` gave CF NFkB inh 18, Shn3 3UTR inh 15, Peg3 prom inh -8, LMP1 NFkB inh -1, KKLEB tox 2 and MITF TRPM1 inh 3.
C#CCN(C[C@@H]1[C@@H](OC(=O)NCc2ccco2)[C@@H](OC(=O)NCc2ccco2)Cn2c(=O)n(CCCCCC)c(=O)n21)S(=O)(=O)c1ccc(C)cc1 was read as CF NFkB inh 28, Shn3 3UTR inh 27, Peg3 prom inh -10, LMP1 NFkB inh -30 and KKLEB tox 7.
COc1cccc2c1OCC(C(=O)O)C2 (stereo not drawn) was read as CF NFkB inh -3, Shn3 3UTR inh -27, Peg3 prom inh -18, LMP1 NFkB inh 0, KKLEB tox -9 and MITF TRPM1 inh 6.
O=C1C(SCCO)=C(SCCO)C(=O)c2ccccc21 was read as CF NFkB inh 72*, Shn3 3UTR inh 93*, Peg3 prom inh 100*, LMP1 NFkB inh 59*, KKLEB tox -6 and MITF TRPM1 inh 111*.
`CCOC(=O)c1c[nH]c(=O)c(Br)c1O` gave CF NFkB inh 5, Shn3 3UTR inh -12, Peg3 prom inh 7, LMP1 NFkB inh 61*, KKLEB tox 2 and MITF TRPM1 inh 1.
`O=C(Cn1nnc(-c2ccccc2)n1)N/N=C/c1cc([N+](=O)[O-])ccc1O` gave CF NFkB inh 17, Shn3 3UTR inh -1, Peg3 prom inh 8, LMP1 NFkB inh 16, KKLEB tox -29 and MITF TRPM1 inh 19.
